PubChem BioAssay (EPA / NIEHS)
Several values for one entry are separate records, joined by “and”; a condition that tells them apart may be missing. Equal values may be shown once. Where a structure was tested more than once in an assay, its records may differ in their call. Activity calls are given as the source filed them. Rule for the calls, unless noted: active = hit-call score of the fitted dose curve at least 0.9, where 1 is the maximum; inactive = score below 0.9.

Experiments:
[1] = read-out: Macrophage colony-stimulating factor (MCSF), CSF1 (gene 1435); assay: BSK_LPS_MCSF: BioMAP Diversity Plus: LPS Assay for Macrophage colony-stimulating factor (MCSF) Biomarker Activity (AID 2283083); details: primary human HUVEC with PBMC; actives raise or lower the signal
Outline: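 HUVEC + PBMC co-culture (human primary), 24 h post-dose; M-CSF by ELISA; gain/loss of signal fitted bidirectionally vs DMSO baseline.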

[2] = read-out: Tissue Factor, F3 (gene 2152); assay: BSK_LPS_TissueFactor: BioMAP Diversity Plus: LPS Assay for Tissue Factor Biomarker Activity (AID 2283084); details: primary human HUVEC with PBMC; actives raise or lower the signal
Outline: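 HUVEC/PBMC co-culture, LPS-activated; CD142 ELISA read 24 h post-dose; bidirectional curve fit vs DMSO negative control.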

[3] = read-out: Tumor necrosis factor (Homo sapiens) (UniProt P01375); assay: BSK_LPS_TNFa: BioMAP Diversity Plus: LPS Assay for Tumour Necrosis Factor alpha (TNFa) Biomarker Activity (AID 2283085); details: primary human HUVEC with PBMC; actives raise or lower the signal;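 for AC50: TNFa protein level quantified by ELISA in the co-culture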
Outline: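 Cells (umbilical vein endothelium plus peripheral blood mononuclear cells) were dosed with chemical, incubated 24 h, then TNFa was quantified by ELISA; values derive from bidirectional fitting with DMSO as baseline.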

[4] = read-out: Vascular cell adhesion molecule 1 (VCAM1), VCAM1 (gene 7412); assay: BSK_LPS_VCAM1: BioMAP Diversity Plus: LPS Assay for Vascular cell adhesion molecule 1 (VCAM1) Biomarker Activity (AID 2283086); details: primary human HUVEC with PBMC; actives raise or lower the signal
Outline: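 Cells are dosed in an LPS-stimulated endothelial/mononuclear co-culture and, after 24 h, VCAM-1 is quantified by ELISA. Activity in either direction is fitted relative to the DMSO negative control.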

[5] = read-out: CD38, CD38 (gene 952); assay: BSK_SAg_CD38: BioMAP Diversity Plus: SAg Assay for CD38 Biomarker Activity (AID 2283087); details: primary human HUVEC with PBMC; actives raise or lower the signal
Outline: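 CD38 quantified by ELISA (fluorescence) in a superantigen-activated endothelial cell–PBMC co-culture at 24 h post-dose. Activity fitted in both directions relative to DMSO; parallel SRB and Alamar Blue cytotoxicity read-outs.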

[6] = read-out: CD40, CD40 (gene 958); assay: BSK_SAg_CD40: BioMAP Diversity Plus: SAg Assay for CD40 Biomarker Activity (AID 2283088); details: primary human HUVEC with PBMC; actives raise or lower the signal
Outline: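 HUVEC/PBMC co-culture, 24 h post-dose; CD40 by ELISA, fluorescence intensity; bidirectional fit vs DMSO negative control.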

[7] = read-out: CD69, CD69 (gene 969); assay: BSK_SAg_CD69: BioMAP Diversity Plus: SAg Assay for CD69 Biomarker Activity (AID 2283089); details: primary human HUVEC with PBMC; actives raise or lower the signal;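 for AC50: cell surface CD69 protein quantified by ELISA with fluorescence detection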
Outline: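 Endothelial/PBMC co-culture; chemical added; 24 h incubation; CD69 ELISA with fluorescence detection; bidirectional fit vs DMSO.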

[8] = read-out: Monocyte Chemoattractant Protein-1 (MCP1), CCL2 (gene 6347); assay: BSK_SAg_MCP1: BioMAP Diversity Plus: SAg Assay for Monocyte Chemoattractant Protein-1 (MCP1) Biomarker Activity (AID 2283090); details: primary human HUVEC with PBMC; actives raise or lower the signal
Outline: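 Values derive from bidirectional fitting of ELISA-measured MCP1 against DMSO controls. Readings were taken 24 h after dosing human vascular endothelial cells co-cultured with peripheral blood mononuclear cells under superantigen stimulation.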

[9] = read-out: E-selectin (Homo sapiens) (UniProt P16581); assay: BSK_SAg_Eselectin: BioMAP Diversity Plus: SAg Assay for Eselectin Biomarker Activity (AID 2283091); details: primary human HUVEC with PBMC; actives raise or lower the signal
Outline: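 E-selectin ELISA readout at 24 h post-dosing in human umbilical vein endothelial cell/PBMC co-culture; gain or loss of signal fitted relative to DMSO baseline.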

[10] = read-out: Monokine induced gamma interferon (MIG), CXCL9 (gene 4283); assay: BSK_SAg_MIG: BioMAP Diversity Plus: SAg Assay for Monokine induced gamma interferon (MIG) Biomarker Activity (AID 2283092); details: primary human HUVEC with PBMC; actives raise or lower the signal
Outline: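 Measures CXCL9 protein by ELISA in a human vascular primary-cell co-culture (umbilical vein endothelium with PBMC) 24 h after chemical addition. Activity is scored up or down from the DMSO control.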

[11] = BSK_SAg_PBMCCytotoxicity: PBMC Cytotoxicity Assessment in the BioMAP Diversity Plus: SAg Assay (AID 2283093); details: primary human HUVEC with PBMC;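 note: fitted both ways against DMSO so a hit may be loss or gain of signal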;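 for AC50: PBMC superantigen activated with SEB plus TSST-1 one hour after compound addition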
Outline: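 PBMC viability by Alamar Blue reduction, fluorescence read at 546/580 nm after 6 h dye exposure. Cells were dosed 1 h before SEB plus TSST-1 activation (20 ng/mL final each), then held 90 h; endothelial/PBMC human co-culture.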

[12] = read-out: Interleukin-8 (IL8), CXCL8 (gene 3576); assay: BSK_SAg_IL8: BioMAP Diversity Plus: SAg Assay for Interleukin-8 (IL8) Biomarker Activity (AID 2283094); details: primary human HUVEC with PBMC; actives raise or lower the signal
Outline: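 Chemicals were dosed onto a human endothelial–PBMC co-culture, and IL-8 was quantified by ELISA after 24 h. Both increases and decreases were fitted relative to DMSO.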

[13] = BSK_SAg_Proliferation: Cell Proliferation Assessment in the BioMAP Diversity Plus: SAg Assay (AID 2283095); details: primary human HUVEC with PBMC;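 note: relative cell number as total protein by SRB absorbance in sub-confluent culture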
Outline: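 Absorbance of sulforhodamine B at 560 nm reports total protein in a human vascular endothelial/PBMC co-culture after 96 h chemical exposure. Gain or loss of signal is fitted in both directions against DMSO.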

[14] = BSK_SAg_SRB: Viability Assessment in the BioMAP Diversity Plus: SAg Assay (AID 2283096); details: primary human HUVEC with PBMC;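 note: cells read one day after compound addition; hits may be either gain or loss of signal compared with DMSO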
Outline: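 Compounds were added to a human vascular co-culture of umbilical vein endothelium and PBMC. After 24 h, parallel cultures were fixed with 10% TCA, stained with 0.1% sulforhodamine B and read at 560 nm. Gain or loss of signal was fitted relative to DMSO.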

[15] = BSK_LPS_PGE2: BioMAP Diversity Plus: LPS Assay for Prostaglandin E2 (PGE2) Biomarker Activity (AID 2283082); details: primary human HUVEC with PBMC; actives raise or lower the signal;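 for AC50: secreted prostaglandin E2 measured by ELISA in LPS-stimulated co-culture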
Outline: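 Compounds were added to the LPS co-culture of endothelium and PBMC, and PGE2 was measured by ELISA after 24 h. Responses in either direction were fitted with DMSO as baseline.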

[16] = molecular target: human CYP2D6, CYP2D6 (gene 1565) (UniProt P10635); assay: NVS_ADME_hCYP2D6: NovaScreen (NVS) CYP450-related Enzyme Activity (ADME) Assay for human CYP2D6 (AID 2283107; active = hit-call score of the fitted dose curve at least 0.9, where 1 is the maximum)
human CYP2D6, CYP2D6 (gene 1565), sequence (P10635 whole entry, looked up): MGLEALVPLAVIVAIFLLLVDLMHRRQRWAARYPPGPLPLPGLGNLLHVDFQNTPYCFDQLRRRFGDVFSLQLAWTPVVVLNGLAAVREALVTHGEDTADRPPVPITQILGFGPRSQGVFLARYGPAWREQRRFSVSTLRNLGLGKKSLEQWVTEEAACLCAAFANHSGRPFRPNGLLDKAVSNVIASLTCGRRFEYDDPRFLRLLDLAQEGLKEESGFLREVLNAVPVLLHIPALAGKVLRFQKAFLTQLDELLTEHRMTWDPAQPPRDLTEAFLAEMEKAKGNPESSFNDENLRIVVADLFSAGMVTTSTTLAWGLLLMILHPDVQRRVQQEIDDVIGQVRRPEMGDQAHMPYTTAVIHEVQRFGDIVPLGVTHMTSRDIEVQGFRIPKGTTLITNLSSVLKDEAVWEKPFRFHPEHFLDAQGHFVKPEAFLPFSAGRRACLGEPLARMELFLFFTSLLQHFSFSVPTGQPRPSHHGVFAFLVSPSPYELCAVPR
Outline: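 Fluorescence intensity read 1 h post-dosing; insect-cell-expressed recombinant protein with fluorogenic substrate, no cells. Activity is scored as signal loss relative to acetonitrile baseline, first at a single 10 uM concentration in duplicate, then as concentration series for confirmed actives.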

E-selectin (Homo sapiens), sequence (P16581 whole entry, looked up): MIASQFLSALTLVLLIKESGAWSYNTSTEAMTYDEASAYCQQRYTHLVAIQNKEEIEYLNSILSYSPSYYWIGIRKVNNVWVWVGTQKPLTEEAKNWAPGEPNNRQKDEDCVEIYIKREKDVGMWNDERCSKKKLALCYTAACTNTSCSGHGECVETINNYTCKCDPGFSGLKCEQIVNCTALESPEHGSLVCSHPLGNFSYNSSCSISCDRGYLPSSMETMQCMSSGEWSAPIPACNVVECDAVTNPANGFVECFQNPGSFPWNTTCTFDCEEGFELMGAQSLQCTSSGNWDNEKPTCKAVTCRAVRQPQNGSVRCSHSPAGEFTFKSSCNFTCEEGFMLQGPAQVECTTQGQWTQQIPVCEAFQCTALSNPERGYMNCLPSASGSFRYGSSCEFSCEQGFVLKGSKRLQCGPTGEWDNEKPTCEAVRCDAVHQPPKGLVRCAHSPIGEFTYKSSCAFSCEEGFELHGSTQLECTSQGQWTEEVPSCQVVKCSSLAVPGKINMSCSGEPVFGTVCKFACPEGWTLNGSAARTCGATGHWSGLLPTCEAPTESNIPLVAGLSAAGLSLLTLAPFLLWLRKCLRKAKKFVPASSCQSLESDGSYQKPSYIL
Tumor necrosis factor (Homo sapiens), sequence (P01375 whole entry, looked up): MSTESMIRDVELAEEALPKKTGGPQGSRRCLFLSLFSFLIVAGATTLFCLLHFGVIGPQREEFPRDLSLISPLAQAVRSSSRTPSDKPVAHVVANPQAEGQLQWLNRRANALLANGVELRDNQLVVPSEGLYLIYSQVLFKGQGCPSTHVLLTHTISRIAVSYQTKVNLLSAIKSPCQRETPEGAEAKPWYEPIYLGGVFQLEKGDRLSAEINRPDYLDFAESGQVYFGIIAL

O=S(=O)(O)CCC(F)(F)C(F)(F)C(F)(F)C(F)(F)C(F)(F)C(F)(F)C(F)(F)C(F)(F)F
AC50 [1]: 51.4 µM (active)
outcome [1]: inactive
outcome [2]: inactive
AC50 [3]: 47.1 µM (active)
outcome [3]: inactive
AC50 [4]: 5.95 µM (active)
outcome [4]: inactive
AC50 [5]: 15.6 µM (active)
outcome [5]: inactive
outcome [6]: inactive
outcome [7]: inactive
outcome [8]: inactive
outcome [9]: inactive
outcome [10]: inactive
outcome [11]: inactive
outcome [12]: inactive
outcome [13]: inactive
outcome [14]: inactive

O=C(O)CCC(F)(F)C(F)(F)C(F)(F)C(F)(F)C(F)(F)C(F)(F)C(F)(F)F
outcome [15]: inactive
outcome [1]: inactive
outcome [2]: inactive
outcome [3]: inactive
outcome [4]: inactive
outcome [5]: inactive
outcome [6]: inactive
outcome [7]: inactive
outcome [8]: inactive
outcome [9]: inactive
outcome [10]: inactive
outcome [11]: inactive
outcome [12]: inactive
outcome [13]: inactive
outcome [14]: inactive

Cc1ccc(O)c(-n2nc3ccccc3n2)c1
outcome [15]: inactive
outcome [1]: inactive
outcome [2]: inactive
AC50 [3]: 1.8 µM (active)
outcome [4]: inactive
outcome [5]: inactive
outcome [6]: inactive
outcome [7]: inactive
outcome [8]: inactive
outcome [9]: inactive
outcome [10]: inactive
outcome [11]: inactive
outcome [12]: inactive
outcome [13]: inactive
outcome [14]: inactive

Cc1cc(C)c(O)c(C(C)(C)C)c1
outcome [15]: inactive
AC50 [1]: 34.4 µM (active)
AC50 [2]: 30.8 µM (active)
outcome [3]: inactive
AC50 [4]: 31.3 µM (active)
AC50 [5]: 32.5 µM (active)
AC50 [6]: 30.5 µM (active)
AC50 [7]: 31.5 µM (active)
AC50 [8]: 30.8 µM (active)
AC50 [9]: 28.8 µM (active)
outcome [10]: inactive
AC50 [11]: 31.7 µM (active)
outcome [12]: inactive
AC50 [14]: 35.1 µM (active)

CCN(CC)c1ccc(N=Nc2ccccc2)cc1
outcome [15]: inactive
AC50 [1]: 20 µM (active)
outcome [2]: inactive
outcome [3]: inactive
outcome [4]: inactive
AC50 [5]: 27.5 µM (active)
AC50 [6]: 14.2 µM (active)
AC50 [7]: 14.3 µM (active)
AC50 [8]: 30.2 µM (active)
AC50 [9]: 13.8 µM (active)
outcome [10]: inactive
AC50 [11]: 20 µM (active)
AC50 [12]: 29.4 µM (active)
AC50 [14]: 29.5 µM (active)

OCCCC(F)(F)C(F)(F)C(F)(F)C(F)(F)C(F)(F)C(F)(F)C(F)(F)C(F)(F)F
outcome [15]: inactive
AC50 [1]: 44.2 µM (active) and 22.5 µM (active)
AC50 [2]: 39.3 µM (active) and 23.2 µM (active)
AC50 [3]: 29.7 µM (active) and 19.9 µM (active)
AC50 [4]: 41.4 µM (active) and 23.6 µM (active)
AC50 [5]: 44.8 µM (active) and 26 µM (active)
AC50 [6]: 43.8 µM (active) and 45.5 µM (active)
AC50 [7]: 45.5 µM (active) and 46.7 µM (active)
AC50 [8]: 23.2 µM (active) and 51.9 µM (active)
AC50 [9]: 52 µM (active) and 54 µM (active)
AC50 [10]: 53.4 µM (active) and 53.2 µM (active)
AC50 [11]: 17.3 µM (active) and 14.4 µM (active)
AC50 [12]: 43.2 µM (active) and 37 µM (active)
AC50 [14]: 27 µM (active) and 47.8 µM (active)

O=C(c1ccccc1)c1ccc(O)cc1O
AC50 [15]: 0.726 µM (active)
outcome [1]: inactive
outcome [2]: inactive
outcome [3]: inactive
outcome [4]: inactive
AC50 [5]: 20 µM (active)
outcome [6]: inactive
outcome [7]: inactive
outcome [8]: inactive
outcome [9]: inactive
outcome [10]: inactive
outcome [11]: inactive
outcome [12]: inactive
outcome [14]: inactive
AC50 [16]: 5 µM (active)

O=S(=O)(O)CCC(F)(F)C(F)(F)C(F)(F)C(F)(F)F
outcome [15]: inactive
outcome [1]: inactive
outcome [2]: inactive
outcome [3]: inactive
outcome [4]: inactive
outcome [5]: inactive
outcome [6]: inactive
outcome [7]: inactive
outcome [8]: inactive
outcome [9]: inactive
outcome [10]: inactive
outcome [11]: inactive
outcome [12]: inactive
outcome [13]: inactive
outcome [14]: inactive

O=C(O)C(F)(F)C(F)(F)C(F)(F)OC(F)(C(F)(F)F)C(F)(F)F
outcome [15]: inactive
outcome [1]: inactive
outcome [2]: inactive
outcome [3]: inactive
outcome [4]: inactive
outcome [5]: inactive
outcome [6]: inactive
outcome [7]: inactive
outcome [8]: inactive
outcome [9]: inactive
outcome [10]: inactive
outcome [11]: inactive
outcome [12]: inactive
outcome [14]: inactive

O=S(=O)(OCC(F)(F)F)C(F)(F)C(F)(F)C(F)(F)C(F)(F)F
outcome [1]: inactive
AC50 [2]: 9.88 µM (active)
outcome [2]: inactive
AC50 [3]: 43.7 µM (active) and 16.3 µM (active)
outcome [4]: inactive
outcome [5]: inactive
outcome [6]: inactive
outcome [7]: inactive
outcome [8]: inactive
outcome [9]: inactive
outcome [10]: inactive
outcome [11]: inactive
AC50 [12]: 30 µM (active)
outcome [12]: inactive
outcome [13]: inactive
outcome [14]: inactive

O=C=Nc1cccc2c(N=C=O)cccc12
outcome [15]: inactive
outcome [1]: inactive
outcome [2]: inactive
outcome [3]: inactive
outcome [4]: inactive
outcome [5]: inactive
outcome [6]: inactive
outcome [7]: inactive
outcome [8]: inactive
outcome [9]: inactive
outcome [10]: inactive
outcome [11]: inactive
outcome [12]: inactive
outcome [13]: inactive
outcome [14]: inactive

OCC(F)(F)C(F)(F)C(F)(F)C(F)(F)C(F)(F)C(F)(F)C(F)(F)C(F)(F)CO
outcome [1]: inactive
outcome [2]: inactive
AC50 [3]: 0.399 µM (active)
outcome [3]: inactive
outcome [4]: inactive
outcome [5]: inactive
outcome [6]: inactive
AC50 [7]: 5.61 µM (active)
outcome [7]: inactive
outcome [8]: inactive
outcome [9]: inactive
outcome [10]: inactive
AC50 [11]: 43.8 µM (active) and 50.7 µM (active)
outcome [12]: inactive
outcome [14]: inactive

FC(F)(F)C(F)(F)C(F)(F)C(F)(F)C(F)(F)C(F)(F)C(F)(F)CCI
outcome [15]: inactive
outcome [1]: inactive
outcome [2]: inactive
outcome [3]: inactive
outcome [4]: inactive
outcome [5]: inactive
outcome [6]: inactive
outcome [7]: inactive
outcome [8]: inactive
outcome [9]: inactive
outcome [10]: inactive
outcome [11]: inactive
outcome [12]: inactive
outcome [13]: inactive
outcome [14]: inactive
